Values joined by “and” are separate entries in the source; they are usually repeats but may differ in a detail not shown here. Equal entries are not always repeated. Screen size: about 340,000 compounds; about 3,300 (0.97%) were called active. Another 9% or so got no clear call; they are omitted. Calls follow the shape of the dose curve; as a rule, active = well fitted inhibition curve with a large enough effect; inconclusive = small, poorly fitted or top-dose-only effect, or effect the other way; inactive = flat fitted curve, though single readings scatter. This is one part of the list.
Potency is read from the fitted curve at half-maximal effect.

The nature of this assay: qHTS Assay for Modulators of miRNAs and/or Inhibitors of miR-21. Also: nearly all actives have a fitted effect of over 55% in size. The following applies: HeLa miR-21-FLuc reporter, luciferase luminescence, 48 h; actives lower the signal. An excerpt:
MLSCN Grant: 1 R21 NS059478-01 Assay Provider: Qihong Huang, The Wistar Institute NCGC Assay Overview: MicroRNAs (miRNAs) are endogenously encoded small (~20-25 nucleotides), nonprotein-coding RNAs that are involved in post-transcriptional repression of target messenger RNAs (mRNAs) (Le and Hannon, 2004). Estimated to be involved in the regulation of 30% of all protein-coding mRNAs (Filipowicz et al., 2008), miRNAs play a significant role in many biological processes including cellular differentiation and tissue development (Ghildiyal and Zamore, 2009).
NCGC Assay Protocol Summary: Reagents: HeLa cells stably expressing firefly luciferase (FLuc) under the control of a CMV promoter (upstream) and a miR-21 binding sequence directly downstream of the gene. These cells endogenously express miR-21. Control compounds used were compound C3 (provided by collaborator), N6-phenyladenosine (MP Biomedicals, 0215379625), and DMSO. Assay Summary: 6uL of HeLa miR-21-FLuc cells in assay buffer (DMEM, Invitrogen #21063-029; 10% FBS, HyClone #SH30071.03) were dispensed at 2000cells/well (3.3 x 10^5 cells/mL) into Greiner solid-white TC-treated 1536-well plates using a Multidrop Combi (Thermo Fisher Scientific). Plates were incubated for one hour at 37 degree Celsius, 95% humidity, 5% CO2. These assay plates were then treated with 23nL of compound or DMSO using a Kalypsys pin tool, which allows for delivery of a 24-point titration of each compound to the assay plate, with a final compound concentration ranging from approximately 40uM to 5pM. Assay plates were then incubated for 48 hours. After incubation, plates were allowed to come to RT for one hour prior to delivery of 3uL of 3X luciferase detection reagent. After a 15 minute incubation to allow for cell lysis, luciferase activity was measured using a ViewLux CCD imager (PerkinElmer), with an average exposure time of 2-12 seconds. Keywords: NIH Roadmap, MLPCN, MLSMR, qHTS, miR-21, microRNA, firefly luciferase, FLuc.
(In general: Quantitative high-throughput screening tests each substance at several concentrations.)
On to `CCN(CC)S(=O)(=O)c1cc(C(=O)Oc2cccc(-c3cnc4ccccc4n3)c2)ccc1Br`, for which the Potency was 1.85 µM (active). The figure for `COc1ccc(-n2cnc3cc(NCc4ccco4)ccc32)cc1` is 14.7 µM (active). Take `O=C(Nc1ccc(Br)cn1)c1cccc(-c2cc3ccccc3oc2=O)c1`: the Potency was 3.69 µM (active). With `Cc1ccc2c(CN(C)Cc3cccc(F)c3)cc(=O)oc2c1`, the Potency was 13.1 µM (active).

In the case of `Cc1cc(C(=O)Nc2cnc3ccccc3c2)ccc1[N+](=O)[O-]`, the Potency is 0.736 µM (active). Turning to `O=c1sc2ccccc2n1CCCOc1ccccc1`, the Potency is 4.14 µM (active).

As for `N#C/C(=C\c1cccs1)C(=O)Nc1nccs1`, the Potency is 7.36 µM (active). The figure for `O=c1n(Cc2ccccc2Cl)nc2n1-c1ccccc1SC2` is 10.4 µM (active). As for `O=C(Nc1ccc(Cl)cc1Cl)c1ccc2ncsc2c1`, the Potency is 2.33 µM (active). In the case of `NC(=O)c1sc2nc(-c3ccccc3)ccc2c1N` it was 1.85 µM (active); in that of `C(=N\Nc1cc(N2CCCCC2)ncn1)/c1ccco1`, 2.93 µM (active); in that of `COC(=O)c1ccc(COn2nnc3ccccc32)cc1`, 1.31 µM (active). In the case of `CN(C)c1ccc(N=Nc2cccc3ccoc23)cc1` it was 0.826 µM (active).

For the molecule `O=C(O)CCc1ccc(S(=O)(=O)Nc2ccccc2C(=O)NCCc2ccccc2)cc1`, the Potency was 6.56 µM (active). In the case of `O=C(CC1NCCc2ccccc21)Nc1cccc(Cl)c1` (stereo unspecified) it was 16.5 µM (active). On to `CC(C)Nc1cc(C(C)(C)C)nc2c(-c3ccccc3)cnn12`, for which the Potency is 6.56 µM (active). The figure for `COc1cccc2cc(-c3nnc(Nc4c(F)cccc4F)s3)c(=O)oc12` is 1.04 µM (active); for `COC(=O)c1ccc(N2CCC(C)CC2)c(N)c1` it is 4.14 µM (active). Take `Cc1ccc2nc3sc(C(=O)NCc4ccco4)c(N)c3cc2c1`: the Potency is 0.521 µM (active).

On to `COc1cc(/C=C/c2ccc(O)cc2)cc(OC)c1`, for which the Potency is 2.93 µM (active). In the case of `COc1ccc(Cn2c(C3CC3)nc3ccc(NC(C)=O)cc3c2=O)cc1` it was 3.29 µM (active); in that of `CCCn1cnc2cc(NCc3cccs3)ccc21`, 7.36 µM (active).

For `O=C(Nc1cccc2ccccc12)N1N=CCC1c1ccccc1` (stereo unspecified), the Potency is 6.56 µM (active). In the case of `O=C(NC1CCCCC1)c1ccc(-c2cccc([N+](=O)[O-])c2)o1` it was 1.31 µM (active).

In the case of `Cc1nnc(OCc2nc3ccccc3n2C)c2ccccc12`, the Potency is 16.5 µM (active). The figure for `COc1ccccc1Nc1nc(N)nc(CSC(=S)N2CCCCC2)n1` is 14.7 µM (active). `COc1ccc2oc(-c3ccc(C)c(NC(=O)c4ccc5c(c4)OCCO5)c3)nc2c1`: the Potency is 8.26 µM (active). Regarding `Cc1ccc(C(=O)O/N=C(\N)c2cccnc2)cc1[N+](=O)[O-]`, the Potency is 7.36 µM (active). The figure for `CCOC(=O)c1c(C)[nH]c(C(=O)OCCOc2ccccc2C)c1C` is 1.85 µM (active); for `O=C(CSc1ccccc1)NC1CCCCCC1` it is 14.7 µM (active); for `O=C1OC(c2ccccc2)=N/C1=C\N1CCCCC1` it is 8.26 µM (active). The figure for `COc1ccc(C2=NN(c3ccc(C(=O)O)cc3)C(c3ccc(OC)c(OC)c3)C2)cc1` (stereo unspecified) is 18.5 µM (active). Consider `CCOC(=O)/C=C/c1cnn(-c2ccccc2)c1`, for which the Potency is 2.33 µM (active). Turning to `Cc1ccccc1OCC1Cc2c(nc(N)c(C#N)c2N)O1` (stereo unspecified), the Potency is 14.7 µM (active).

For `CN(C)S(=O)(=O)c1cccc(NC(=O)COC(=O)c2cc3ccccc3oc2=O)c1`, the Potency is 6.56 µM (active).

Regarding `O=c1[nH]n(CC2COC3(CCCCC3)O2)c(=O)c2ccccc12` (stereo unspecified), the Potency is 16.5 µM (active). The figure for `O=C(CSCc1ccccc1)N=Nc1c(O)[nH]c2ccccc12` is 16.5 µM (active). In the case of `CCN(CC)C(=O)c1cc(-c2ccc(Cl)cc2)on1`, the Potency is 4.65 µM (active).

In the case of `Cc1ccc(C(=O)Cc2cc3ccccc3oc2=O)c(C)c1`, the Potency is 2.07 µM (active). Take `Cc1ccc(-c2cn(-c3ccccc3)c(SCC(=O)NC3CCS(=O)(=O)C3)n2)cc1C` (stereo unspecified): the Potency is 7.36 µM (active). The figure for `CSc1ncccc1C(=O)OCC(=O)c1cc(C)n(CC2CCCO2)c1C` (stereo unspecified) is 0.464 µM (active); for `Cc1nc2scc(-c3ccccc3)c2c(=O)n1N=C1C=CC(=O)C=C1` it is 10.4 µM (active); for `COc1ccc(O)c(/C=N/N2CCCCC2)c1` it is 5.21 µM (active).

For `COc1ccc(Oc2nnc(C)c3ccccc23)cc1`, the Potency is 4.14 µM (active). In the case of `CCC(=O)NC(=S)Nc1ccc(-c2nc3ccccc3s2)cc1` it was 0.293 µM (active); in that of `COc1ccc(-c2nc3c4ccccc4[nH]c(=O)n3n2)cc1`, 3.69 µM (active); in that of `Nc1nc(Nc2ccc(Cl)cc2Cl)nc(C(F)(F)F)n1`, 6.56 µM (active). Consider `CN(c1cc(=O)n2ccccc2n1)C1CCCCC1`, for which the Potency is 13.1 µM (active).

For `O=C(c1ccncc1)N1N=C(c2ccc(Cl)cc2)CC1c1ccccc1O` (stereo unspecified), the Potency was 6.56 µM (active). For the molecule `COc1ccccc1N1CCN(C(=S)NC(=O)/C=C/c2ccccc2)CC1`, the Potency is 9.27 µM (active).

Regarding `Cc1cc(N2CCN(C)CC2)nc2ccc(NC(=O)Nc3ccccc3)cc12`, the Potency is 7.36 µM (active). Consider `Cc1nc2ccccc2nc(C)c1=NOCc1ccc(Cl)cc1Cl`, for which the Potency was 16.5 µM (active). Take `C/C(=N\NC(=O)c1sccc1C)c1ccncc1`: the Potency is 2.93 µM (active). The figure for `C/C(=N\Nc1nc2ccccc2s1)c1ccc2c(c1)OCO2` is 10.4 µM (active); for `S=C(Nc1ccccc1)c1nc2ccccc2s1` it is 2.07 µM (active); for `COc1cc2sc(NC(=O)c3ccco3)nc2cc1Cl` it is 0.585 µM (active).

For the molecule `O=C(O)c1cnn(-c2nc(-c3ccc(Cl)cc3)cs2)c1C(F)(F)F`, the Potency is 13.1 µM (active). `CCn1c(SCC(=O)O)nnc1-c1ccccc1OC`: the Potency was 3.29 µM (active). In the case of `CSc1nc2ccc(NC(=O)c3c(F)cccc3F)cc2s1`, the Potency was 7.36 µM (active).

`Cc1nc2ccccc2nc(C)c1=NOCc1ccc(C#N)cc1`: the Potency is 11.7 µM (active).

For the molecule `CCOC(=O)c1cccc(COC(=O)c2cccc(-c3nnc(-c4ccccc4)o3)c2)c1`, the Potency is 5.85 µM (active). The figure for `Cc1ccc(NC(=S)c2ccccc2)cc1` is 4.14 µM (active).

In the case of `CC(C)c1ccc(CNc2nc(-c3ccco3)nn2C(=O)c2ccc([N+](=O)[O-])cc2)cc1`, the Potency was 2.07 µM (active).

For `Cc1ccc(-c2nc(C#N)c(NCC3CCCO3)o2)cc1` (stereo unspecified), the Potency was 13.1 µM (active). In the case of `Cc1nc(-c2ccccc2)sc1-c1nnc(C2CC2)o1` it was 4.65 µM (active). `COCCNC(=O)c1cc2oc3ccccc3c2n1C`: the Potency was 14.7 µM (active). The figure for `CC(=O)c1sc(Nc2nc3cc4c(cc3s2)OCO4)nc1C` is 1.85 µM (active). The figure for `CCCc1cc(C(=O)Nc2cccc(Cl)c2C)no1` is 6.56 µM (active); for `Cc1c2ccccc2nc2c(F)c(NC(C)C)c(F)c(F)c12` it is 16.5 µM (active). Take `COc1ccc(C(=O)NCCOc2ccccc2Cl)c(OC)c1OC`: the Potency was 5.85 µM (active). In the case of `Cc1ccc(NC(=O)OCc2cccs2)cc1` it was 1.31 µM (active); in that of `CC(C)(C)c1ccc(-c2noc(-c3ccno3)n2)cc1`, 1.17 µM (active); in that of `CCOC(=O)c1oc2ccc(/C=N/O)c(Cl)c2c1C`, 8.26 µM (active).

With `CCCCNC(=S)Nc1ccc(-c2nc3ccc(C)cc3s2)cc1`, the Potency is 0.826 µM (active). In the case of `COc1ccc(-c2nc3ccc(NS(C)(=O)=O)cc3o2)cc1` it was 1.17 µM (active); in that of `CC(C)c1ccc(NC(=O)COc2ccccc2)cc1`, 7.36 µM (active); in that of `Cc1nn(Cc2c(F)c(F)c(F)c(F)c2F)c(C)c1NC(=O)c1cccc(COc2ccc(Cl)cc2)c1`, 7.36 µM (active). Consider `Cc1nn(Cc2ccccc2Cl)c(Cl)c1C(=O)NCCc1ccccc1`, for which the Potency was 2.07 µM (active). `COc1ccc(/C=C2/CCc3ccccc3C2=O)cc1OC`: the Potency was 18.5 µM (active). Consider `O=C(Nc1ccc(Cl)cc1)OCc1ccccn1`, for which the Potency was 5.85 µM (active). For the molecule `COc1ccc(C(=O)NC(=S)NC2CCCCC2)cc1`, the Potency is 7.36 µM (active). Regarding `COc1ccc(C(=O)Nc2nc3ccccc3[nH]2)cc1OC`, the Potency was 1.85 µM (active). In the case of `CC(C)(C)c1ccc(/C=N/NC(=O)C2CCCC2)cc1` it was 16.5 µM (active). In the case of `CCCc1cc(C(=O)Nc2cc(Cl)ccc2O)no1` it was 2.07 µM (active); in that of `Cc1nn(Cc2ccccc2)c(Cl)c1C(=O)NCCc1ccccc1`, 2.33 µM (active); in that of `Fc1ccc2nc(Nc3nc4cc5c(cc4s3)OCO5)sc2c1`, 1.65 µM (active). On to `COc1ccc(C(=O)CCNc2cccc(Cl)c2)cc1`, for which the Potency was 7.36 µM (active). The figure for `Cc1ccc2nc(-c3ccc(NC(=S)NC(=O)C(C)C)cc3)sc2c1` is 0.927 µM (active).

Take `COc1nc(Nc2cccc(C(F)(F)F)c2)nc(OC)n1`: the Potency was 14.7 µM (active). The figure for `COc1cc(SC)ccc1C(=O)NCCOc1ccc(F)cc1` is 7.36 µM (active); for `O=C1NC(=S)N/C1=C/c1cccc2ccccc12` it is 14.7 µM (active); for `CCc1c(C)sc(NC(=O)c2cccs2)c1C#N` it is 5.21 µM (active). In the case of `O=C1N/C(=C\c2nc3ccccc3s2)c2ccccc21` it was 0.0736 µM (active). The figure for `CCC(N=c1cc(-c2ccc(OC)cc2)oc2ccc(C)cc12)C(=O)O` (stereo unspecified) is 0.293 µM (active); for `N/C(=N\OC(=O)Cc1ccc(Cl)cc1)c1ccccn1` it is 13.1 µM (active). For the molecule `COc1ccc(-c2nc(C#N)c(NCC3CCCO3)o2)cc1OC` (stereo unspecified), the Potency is 14.7 µM (active). In the case of `c1csc(CSc2nnc3sc4ccccc4n23)c1` it was 8.26 µM (active). With `CCc1c(C)sc(NC(=O)c2ccco2)c1C#N`, the Potency was 11.7 µM (active). In the case of `Cc1ccc(CONC(=O)c2ccccc2)cc1`, the Potency was 18.5 µM (active). The figure for `Cc1cc(C(=O)COC(=O)c2ccco2)c(C)n1Cc1ccco1` is 4.65 µM (active); for `Cc1cc(N2CCOCC2)nc(SCC(=O)c2ccccc2)n1` it is 13.1 µM (active); for `Cc1cs/c(=N\N=C\c2ccc(O)cc2)n1Cc1ccco1` it is 11.7 µM (active).

On to `COc1ccc(NC(=S)c2ccccc2)cc1`, for which the Potency was 6.56 µM (active). For the molecule `Cn1cccc1CC(=O)N/N=C/c1ccc(C(C)(C)C)cc1`, the Potency was 10.4 µM (active). The figure for `Cc1ccc(NC(=O)CCOc2ccccc2)cc1` is 5.85 µM (active) and 8.26 µM (active); for `Cc1ccc(NC(=O)/C=C2\NC(=O)CS2)cc1` it is 16.5 µM (active).

Source of the values: PubChem BioAssay AID2289 (National Center for Advancing Translational Sciences (NCATS), 2010).
